Hit rate of the full screen: of about 31,000 sequences, about 1,400 (4.5%) were called active. This excerpt belongs to a sample that is enriched for actives. Unmarked numbers belong to inactive results.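 The calls were made as follows: active = median seed-adjusted z-score above 1 or below -1; inactive = the rest.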

The experiment in a line: Novel Modifiers of Survival Motor Neuron (SMN) Protein: Gene Identification via Genome-wide siRNA Screen.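 Also: luminescence tracks full-length SMN protein made from the SMN2 reporter.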 The note with it: HEK293T SMN2-luciferase reporter, siRNA knockdown, 72 h; actives lie on both sides. An outline of the steps:
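Genome-wide siRNA screen (10418 genes, 3 siRNAs each, 1 pmol per well) by reverse transfection in HEK293T cells stably carrying an SMN2-luciferase reporter; luminescence after 72 hours, normalized to negative-control siRNA, log10-transformed, MAD-scored.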
Consider GGCCUACAGCAACAAUGGATT against PCDH24, for which the median seed-adjusted z-score is 0.345. The value for CAGUUGCAUUGGUUCCCAUTT against EZH1 was 0.268; that for CUAUGCCCGUGGUCACUAUTT against TUBA4A was -0.594. GUAUGUCAAGGAGAACGGATT against CTSL2: the median seed-adjusted z-score is -1.04 (active). For GGACUUCAAUAUCGCAGUATT against PLCE1, the median seed-adjusted z-score was 0.597. For CAAUAGGAUUGGUCACCAATT against PNPT1, the median seed-adjusted z-score was 0.0729. On to GCUUUUCCAUUAUAAGGCATT against FOXE1, for which the median seed-adjusted z-score is -0.316. As to GCAACACCCAGGUAGUUUUTT against EIF4A1, the median seed-adjusted z-score is -1.05 (active). With GUCUGAAUGUCGAAGAGAATT against G3BP1, the median seed-adjusted z-score is -0.593. Take GCACGGAAUUUGAACAGUATT against SOX17: the median seed-adjusted z-score was -0.46. CCUGUGCUGUUAUGAAGCUTT against APC2: the median seed-adjusted z-score is 0.00354. Regarding GAUCUUCGGUGAAUCAGAATT against MRC2, the median seed-adjusted z-score was -1.34 (active). With CAAGAAUGUUACUAACAAUTT against TPM4, the median seed-adjusted z-score was -0.407. As for GAGAGAAACUGUCAGAGUATT against RNF185, the median seed-adjusted z-score is -0.388.

UGUUCAGCAUAGUUGUUUUTT against SLC12A9: the median seed-adjusted z-score was -0.0853. The value for GGUCAUAGGUUUUGGAUCUTT against HIATL1 was 0.327; that for GCAACCUUCUAACUACGGUTT against HNRNPA2B1 was 1.33 (active); that for CUACAAAUCCCUUACCAAUTT against TRDMT1 was 0. CAAGAUCUCAAGAAAUUCATT against CDK2: the median seed-adjusted z-score was -0.347. As for GGUUGCUACGGGAACAAUATT against ARSD, the median seed-adjusted z-score was -0.447.

As to CGCUCCUUGUCAAAAGAAATT against KCNS3, the median seed-adjusted z-score was 0.103.

CCUGUUUCCGUGAAGAAAATT against CXCR4: the median seed-adjusted z-score is -0.347.

Consider GCUGAAAUCAAAAAGCGGATT against RAB1B, for which the median seed-adjusted z-score is 1.55 (active). GGCAGUUAAUGGAACAAUUTT against MTMR7: the median seed-adjusted z-score is -0.207.

As to CCAGUUUAUUGGAAACCGATT against NOP56, the median seed-adjusted z-score was 0.307. GAUUUCUAAUUAACACAAUTT against POLR1D: the median seed-adjusted z-score was -0.0409. Consider GGGAAUGACUGGAAGACGATT against TTF1, for which the median seed-adjusted z-score was 1.76 (active). As for GCGUGUAAAUUCUACUGCATT against RB1, the median seed-adjusted z-score was 0.49. As for GAAAAACGGUGACCGUCAATT against MYO9B, the median seed-adjusted z-score was -0.0287. As for CAAGAGCACCGGUAAGGAATT against HSPA2, the median seed-adjusted z-score was -0.0343. As to AGUAUGUGCUGAUCCGAGUTT against PHPT1, the median seed-adjusted z-score is 1.27 (active). On to GCAGCUUCAAGAUCAAUGATT against ANTXR1, for which the median seed-adjusted z-score was -0.0849.

Consider CAACUUGCCUUGUUAACCATT against ZDHHC2, for which the median seed-adjusted z-score is 0.133.

GGAGUUGAAGGCCUACAAATT against APOE: the median seed-adjusted z-score is 0.0321.

Turning to CGAGAAGAGGAUUAAAGGATT against HAND1, the median seed-adjusted z-score is 0.161. Turning to CAGAGUCUUUCAUUCGAAUTT against SPATA5, the median seed-adjusted z-score was -1.04 (active). CCUUGAUCAUCGACAUUCUTT against GIT1: the median seed-adjusted z-score was -0.307.

As for CCCAAGAAAUAUUAACAUUTT against AP3S1, the median seed-adjusted z-score is 0.787. For CGAUAUCUGACGCAGCUAATT against RPS6KA2, the median seed-adjusted z-score was 0.139. The value for UGAACCUUGUGAUAGAUGATT against SNRPG was -3.09 (active); that for CGUGGGAUAUGUUGACGGATT against BTNL3 was 0. With GAAUGUUGACUCUACUGCATT against POLR3K, the median seed-adjusted z-score is 0.504. CCAUUGAAGUGGUUAAGAATT against CCNE2: the median seed-adjusted z-score is 0.801. For GCUUAUCCAUUGGAACUGUTT against NEK9 the value was 0.0698; for UGAGAAUUGUGGAUCCGGATT against CSTF2, 0.586. The value for CGAAGACUGUCUGAGACAATT against GPR52 was -1.17 (active); that for GGAUUCCCUUCAAGAUAUATT against NUCB2 was 0.45; that for CAAACUUAAAGGUCAGAAATT against WHSC1 was 1.17 (active).

With UCUGCUAACCUGAAAGUAATT against CARD8, the median seed-adjusted z-score is 0.115. Regarding GGAUCGAGUUUGAUAACGATT against ITGA6, the median seed-adjusted z-score was -0.224. In the case of CCUAAAUGAUCGCAAAGUATT against PABPC1, the median seed-adjusted z-score is -0.126. For the sequence ACAGCAUUGUCAUUAGACATT against UBR5, the median seed-adjusted z-score is 0.114. For AGCUCACACUAUGCAUUGATT against KRTAP2-2 the value was -0.212; for GUACGAGACCUGUUCCAGATT against UCK2, -1.51 (active).

Take GCUUAUAUGGUGUACAUUUTT against ELOVL6: the median seed-adjusted z-score is 0.742. For GUCUUUAGCUGACCUGAAUTT against DMD the value was -0.626; for GCAUCCGAGAUGUGACUAATT against DIS3, 0.266. On to GGAAGAAUUCAAUACGGCATT against FOXJ2, for which the median seed-adjusted z-score is -0.627. For GGAUGCUCCAAGUCUGUCATT against GPR179 the value was -0.513; for GCUUCUGAAAUGAACCGAATT against DDHD2, 0.447.

GAAUGGAUUCUGACCUUAUTT against MTO1: the median seed-adjusted z-score is -0.0252. With GGCUUAACUUUAGUGUUGATT against PRDM2, the median seed-adjusted z-score is 1.12 (active). On to CCAUGUCUUUCUAUCGCAATT against PLD2, for which the median seed-adjusted z-score is -0.743. On to GCCUGGUUUUGGAUACAAATT against LTA4H, for which the median seed-adjusted z-score is -0.742.

As for CUAGGAAGAUAAUACCAGATT against BTRC, the median seed-adjusted z-score is -0.0819.

CCUGCAGAAUAACCUGAUATT against OPTC: the median seed-adjusted z-score was 0.0953. With CCUUUGAGAUGGAAGCCUATT against ACY3, the median seed-adjusted z-score is 0.568. GCUCCAACAUGGUCUACAATT against POLE: the median seed-adjusted z-score is -1.55 (active). Consider CGAUUAGAAAUCAACAUGATT against MLKL, for which the median seed-adjusted z-score is 0. Consider GAGUCUAUCUUGAUAAUCUTT against PPWD1, for which the median seed-adjusted z-score is -0.341. With CAUUUAUGACAAUCGGAUATT against OGT, the median seed-adjusted z-score was 0.411. Take CGACCAUCAUGGAAAACAUTT against ABCB8: the median seed-adjusted z-score is -0.558.

With GCCUCCCAGAUGAUCGUCATT against SLC6A13, the median seed-adjusted z-score is 0.267.

CUGUUGAAAUGUAAAACGATT against VNN1: the median seed-adjusted z-score was 0.549. As to AGACAAUUUGUAACUAGAATT against NEUROD2, the median seed-adjusted z-score was -0.103. CGGACGAAGAGAUUGGGAATT against DRAP1: the median seed-adjusted z-score is 1.08 (active). For GCUUACUACACUUUUCUAATT against G6PC2, the median seed-adjusted z-score is -0.0362. CAGUCUUCAUUGCUACUAATT against NFE2L2: the median seed-adjusted z-score was -0.596. In the case of GGGUCGACCUAUUUCCGAATT against DYSF, the median seed-adjusted z-score was -0.23. The value for CUUCAGUUCGAAUACAUUUTT against RFC5 was -0.644.

For the sequence GCGAUAUUAUCAUACUGGATT against ZNF470, the median seed-adjusted z-score is -1.26 (active). As to GAUGUGAAAUGGAGAAGUATT against KLF5, the median seed-adjusted z-score was -0.338. With CCACAACGGACAGUCCAUATT against CYP17A1, the median seed-adjusted z-score is -1.39 (active).

Turning to CAAGAAGCAUUAUUACGAUTT against PPIL2, the median seed-adjusted z-score was -0.467. GAAAGACACUGGGACUCGATT against SNRNP35: the median seed-adjusted z-score is 0.172.

On to GGGAACUUCUUGGAACUUUTT against KLK12, for which the median seed-adjusted z-score was 0.243. For CUGGAUAAGUGUUUCGAAATT against AP3S2 the value was 0.521; for CCGUAAAGCUGCAUUAGAATT against CUGBP1, 0.086; for GCAGUUCCCUUAGAGCUAGTT against MAP4, 1.67 (active). The value for CAGUUACUAUAAAAACCGATT against ZNF711 was 0.254; that for GCCGAGGAACAAUCUCUCATT against RASGRP4 was 0.162. For GGACCUCAAAGUUGUCUAUTT against AP1S1 the value was -1.04 (active); for GCUUGUAGCUCUUAAGGUUTT against PPP2CA, 0.731.

GGUUAGCUUAUGUUACAUATT against E2F3: the median seed-adjusted z-score was -0.215. Regarding GCCUGAUACAAAAUCAACATT against TRPC5, the median seed-adjusted z-score is -1.14 (active). For the sequence CAGCGUAUUUGAGAAUUUATT against ATRX, the median seed-adjusted z-score was -0.158. Regarding GAUUUCUAGGCAUCCCGUATT against ARSA, the median seed-adjusted z-score was 0.0938. With GUCACGUCUUGAUACCUCUTT against ACAD8, the median seed-adjusted z-score was 1.06 (active). As to AAUUGAGGAAUACAAAAGATT against PAX3, the median seed-adjusted z-score was 0.0223. The value for AGAUGAAUCUGGAAUCGGUTT against LCN1 was 0.0607; that for CUUCUGAACUCGGUCCUCATT against SLC5A5 was 1.01 (active); that for GGGCUUAGGUGUGAUCAUUTT against USH2A was 0.0673. As to CAUAGUCCUUGGACAUGUATT against TDRD9, the median seed-adjusted z-score was 0.0754. With GUAUCGCUGUUUCUACGGUTT against LILRA1, the median seed-adjusted z-score is -0.231. On to GUUUCAUCGUAUAUCAAUATT against HSD17B13, for which the median seed-adjusted z-score is -0.329. For GAAGGACAUGUACAAGAAATT against ITPKA the value was -0.136. For GACCUCACGUUGUCGAAGATT against GTPBP4, the median seed-adjusted z-score is 1.01 (active). The value for AAGCUAUUGUGAUCUCUGATT against ZBTB3 was -0.0419; that for GGACUUACGUGGAAGUAGATT against PLCB1 was 0.0735.
